PubChem BioAssay (Tox21)
Inconclusive results are not listed. Values without a mark were called inactive. Calls come from the whole dose curve.

target: Muscarinic acetylcholine receptor M1 (Homo sapiens) (UniProt P11229); test: Cholinergic receptor muscarinic 1 (CHRM1) small molecule antagonists, cell-based qHTS assay (AID 1963588); details: CHRM1-CHO antagonist mode, calcium flux fluorescence; series mostly up to 61.5 µM; activity, negative = inhibition: at the top concentration; note: nearly all actives have a fitted effect of over 40% in size
From the text: National Center for Advancing Translational Sciences [NCATS]
Division of Preclinical Innovation [DPI]
U.S. Environmental Protection Agency [EPA]
National Institutes of Environmental Health Sciences [NIEHS]
National Toxicology Program [NTP]
U.S. Food and Drug Administration [FDA]
The CHRM1 is a muscarinic receptor. This receptor plays a crucial role in learning and memory processes and has long been identified as a promising therapeutic target for the improvement of cognitive decline in Alzheimer's disease (AD). The CHRM1-CHO cell line stably expressing human muscarinic acetylcholine receptor M1 (CHRM1) can be used for screening agonists and antagonists of interactions between CHRM1 and its ligands. The CHRM1-CHO Calcium Flux Assay is a homogeneous fluorescence-based assay for detecting the intracellular calcium level using FDSS kinetic plate reader system.
Tox21 Assay Protocol Summary:
CHRM1-CHO cells were dispensed at 1000 cells/3uL/well in 1536-well black-clear bottom plates using a Multidrop Dispenser. After the assay plates were incubated at a 37 C/5% CO2 incubator for 18 h, 3 uL of Dye Loading Buffer was transferred to the assay plate by a Flying Reagent Dispenser. The assay plates were incubated at 37 C for 1h. For antagonist mode, 23 nL of compounds dissolved in DMSO, positive controls or DMSO only was transferred to the assay plate by a pin tool. After 5 min incubation at room temperature, 1.5 uL of acetylcholine at 50nM was added to each well. The fluorescence intensity in the plates was measured using FDSS 7000EX kinetic plate reader for 3 min at 1 sec intervals. Each test compound was measured at 15 concentrations in three independent runs.
% is set by controls: 0 for no effect and ±100 for the full control effect.

Sequence of Muscarinic acetylcholine receptor M1 (Homo sapiens) (P11229 whole entry, looked up): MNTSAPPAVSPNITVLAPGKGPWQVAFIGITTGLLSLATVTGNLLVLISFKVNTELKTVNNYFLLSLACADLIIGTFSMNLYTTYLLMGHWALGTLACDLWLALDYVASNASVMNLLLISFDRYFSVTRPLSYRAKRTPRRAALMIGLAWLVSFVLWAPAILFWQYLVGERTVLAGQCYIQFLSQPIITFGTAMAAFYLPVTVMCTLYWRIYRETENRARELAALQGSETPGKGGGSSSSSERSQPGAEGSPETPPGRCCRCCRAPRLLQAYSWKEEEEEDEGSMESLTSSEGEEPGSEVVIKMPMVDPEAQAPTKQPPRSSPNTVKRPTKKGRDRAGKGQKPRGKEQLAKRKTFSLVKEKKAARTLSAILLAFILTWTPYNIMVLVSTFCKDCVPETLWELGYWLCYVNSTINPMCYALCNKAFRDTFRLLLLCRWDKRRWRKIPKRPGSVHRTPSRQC

Question: How did the “activity, negative = inhibition” value turn out when COC(=O)c1nc(Cl)c(Cl)nc1N was run?
Answer: 0.337% [at 28.3 µM]

Question: Which “activity, negative = inhibition” value does the source give for COc1cccc(N(C)C(=S)Oc2ccc3c(c2)CCCC3)n1 here?
Answer: 0.84% [at 28.3 µM]

Question: Which “activity, negative = inhibition” value does the source give for Nc1ccn(C2CO[C@H](CO)O2)c(=O)n1 (stereo not given in full) here?
Answer: -18.9% [at 28.3 µM]

Question: Which “activity, negative = inhibition” value does the source give for C[C@@H](Oc1ccc(CNC(=O)c2cccnc2Oc2ccc3c(c2)OCO3)c(F)c1)C(=O)O here?
Answer: 12%

Question: For O=[N+]([O-])c1ccc2ncccc2c1, which “activity, negative = inhibition” value is on record?
Answer: -11%

Question: CCCCc1ccc2nc(NC(=O)OC)[nH]c2c1 was tested. Which “activity, negative = inhibition” value did it give?
Answer: 15.4% [at 28.3 µM]

Question: With COC(=O)/C=C/C(C)=C\C=C\C(C)=C\C=C\C=C(C)\C=C\C=C(C)\C=C\C(=O)O as the molecule, how does the “activity, negative = inhibition” value read?
Answer: 12.9%

Question: For O=CO, which activity, negative = inhibition is on record?
Answer: 7.62% [at 5.58 µM]

Question: How did the “activity, negative = inhibition” value turn out when Cc1cc(C(=C2C=CC(=Nc3ccc(S(=O)(=O)O)cc3S(=O)(=O)O)C=C2)c2ccc(Nc3ccc(S(=O)(=O)O)cc3)cc2)ccc1N was run?
Answer: 4.44% [at 28.3 µM]

Question: With CC(C)c1ccccc1N as the molecule, how does the “activity, negative = inhibition” value read?
Answer: -13.8%

Question: How did the “activity, negative = inhibition” value turn out when C=Cc1ccc(C=C)cc1 was run?
Answer: 18.8%

Question: How did the “activity, negative = inhibition” value turn out when CCOc1ccc(NS(=O)(=O)c2ccc(N)cc2)nn1 was run?
Answer: 9.58% [at 28.3 µM]

Question: For CCCCC(CC)CN1CN(CC(CC)CCCC)CC(C)(N)C1 (stereo not given), which “activity, negative = inhibition” value is on record?
Answer: -21.7% [at 28.3 µM]

Question: Which “activity, negative = inhibition” value does the source give for CCCCCCCCCCO[C@@H]1O[C@H](CO)[C@@H](O)[C@H](O)[C@H]1O here?
Answer: -2.57%

Question: Which “activity, negative = inhibition” value does the source give for Clc1cccc(C(c2ccc3nc[nH]c3c2)n2ccnc2)c1 (stereo not given) here?
Answer: -8.43% [at 28.3 µM]

Question: Cc1ccc(-c2ncc(Cl)cc2-c2ccc(S(C)(=O)=O)cc2)cn1 was tested. Which “activity, negative = inhibition” value did it give?
Answer: 2.94% [at 28.3 µM]

Question: For c1cc[c]([Bi]([c]2ccccc2)[c]2ccccc2)cc1, which “activity, negative = inhibition” value is on record?
Answer: -4.41%

Question: How did the “activity, negative = inhibition” value turn out when O=C(CS(=O)Cc1ccco1)NC/C=C\COc1cc(CN2CCCCC2)ccn1 (stereo not given) was run?
Answer: -0.0267% [at 28.3 µM]

Question: For CN1CCC(N(Cc2cccs2)c2ccccc2)CC1, which “activity, negative = inhibition” value is on record?
Answer: -1.74% [at 28.3 µM]

Question: How did the “activity, negative = inhibition” value turn out when Oc1ccc(CCNCCCCCCNCCc2ccccc2)cc1O was run?
Answer: 12.5% [at 28.3 µM]

Question: CC(=O)c1ccc2c(c1)[C@H](NC(=O)c1ccc(F)cc1)[C@@H](O)C(C)(C)O2 was tested. Which “activity, negative = inhibition” value did it give?
Answer: -19%

Question: For CC(C)CCCCCCN, which “activity, negative = inhibition” value is on record?
Answer: 0.674%

Question: O=C(O)c1ccc(-n2nc(-c3ccccc3O)nc2-c2ccccc2O)cc1 was tested. Which “activity, negative = inhibition” value did it give?
Answer: 6.26% [at 28.3 µM]

Question: How did the “activity, negative = inhibition” value turn out when Nc1ccc(N=Nc2ccc(N)cc2)cc1 was run?
Answer: 5.08% [at 28.3 µM]

Question: Which “activity, negative = inhibition” value does the source give for OC1CCCCC1c1ccccc1 (stereo not given) here?
Answer: 11.4%

Question: With COCCOC(=O)CC#N as the molecule, how does the “activity, negative = inhibition” value read?
Answer: 8.77%

Question: With CCCCCC=CCC=CCCCCCCCC(=O)OCC as the molecule, how does the “activity, negative = inhibition” value read?
Answer: 3.81% [at 28.3 µM]

Question: With COc1ccccc1OCC1CNC(=O)O1 (stereo not given) as the molecule, how does the “activity, negative = inhibition” value read?
Answer: 2.79% [at 28.3 µM]

Question: CC(CCO)CCCC(C)(C)O (stereo not given) was tested. Which “activity, negative = inhibition” value did it give?
Answer: 22.9%

Question: For CC(=O)OC(C)OC(C)=O, which “activity, negative = inhibition” value is on record?
Answer: 1.91%

Question: Which “activity, negative = inhibition” value does the source give for CCC/C=C(\C=O)CC here?
Answer: 19.1%

Question: With CCCCCCCCCCCC(=O)[O][Sn]([CH2]CCC)([CH2]CCC)[O]C(=O)CCCCCCCCCCC as the molecule, how does the “activity, negative = inhibition” value read?
Answer: -0.365% [at 28.3 µM]

Question: For Cc1ccccc1Br, which “activity, negative = inhibition” value is on record?
Answer: 1.52%

Question: With NNC(=O)CCCCC(=O)NN as the molecule, how does the “activity, negative = inhibition” value read?
Answer: 5.92%

Question: With CCCCC(CC)CNCC(CC)CCCC (stereo not given) as the molecule, how does the “activity, negative = inhibition” value read?
Answer: -14.4%

Question: Which “activity, negative = inhibition” value does the source give for C=CCOCC(O)CS(=O)(=O)O (stereo not given) here?
Answer: -1.14%

Question: C[C@@]12CCC[C@H]1[C@@H]1CC[C@H]3C[C@@H](O)CC[C@]3(C)[C@H]1CC2 was tested. Which “activity, negative = inhibition” value did it give?
Answer: 5.91% [at 28.3 µM]

Question: With Cc1cc2c(cc1C(F)(F)F)N(C(=O)Nc1ccc(Oc3cccnc3C)nc1)CC2 as the molecule, how does the “activity, negative = inhibition” value read?
Answer: -16%

Question: Which “activity, negative = inhibition” value does the source give for Brc1cc(Br)c(Oc2cc(Br)c(Br)cc2Br)cc1Br here?
Answer: 32.1% [at 28.3 µM]

Question: Which “activity, negative = inhibition” value does the source give for Fc1ccccc1 here?
Answer: 29.2%
